Assay [1] can be described thus: anti-His antibody binders, primary screen, artefact control for SMM control protein annotation, biochemical, small-molecule microarray, 635 nm fluorescence (AID 1128).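 Further: score merges feature fluorescence with signal-to-noise for each printed compound spot.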 The note with it: anti-His Alexa647 antibody binding, higher = more signal.
Assay [2] relates to Human papillomavirus type 1a E7 protein (residues 1-88). Nature of the assay: HPV1a E7 small-molecule binders, primary screen, biochemical, small-molecule microarray, residues 1-88, 635 nm (AID 1129). To be noted: small-molecule microarray binding, fluorescence 635 nm; higher = more signal.
In assay [3] the target is Focal adhesion kinase 1 (Homo sapiens) (UniProt Q05397). Nature of the assay: small-molecule microarray binders of FAK, primary screen, biochemical, 635/667 nm fluorescence, BSA, DTT (AID 1130).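 Further: composite of spot emission at 667 nm and signal to noise over triplicate slides.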 To be noted: PTK2 binding, 635 nm fluorescence, higher = more signal.
Sequence of Focal adhesion kinase 1 (Homo sapiens) (Q05397 whole entry, looked up): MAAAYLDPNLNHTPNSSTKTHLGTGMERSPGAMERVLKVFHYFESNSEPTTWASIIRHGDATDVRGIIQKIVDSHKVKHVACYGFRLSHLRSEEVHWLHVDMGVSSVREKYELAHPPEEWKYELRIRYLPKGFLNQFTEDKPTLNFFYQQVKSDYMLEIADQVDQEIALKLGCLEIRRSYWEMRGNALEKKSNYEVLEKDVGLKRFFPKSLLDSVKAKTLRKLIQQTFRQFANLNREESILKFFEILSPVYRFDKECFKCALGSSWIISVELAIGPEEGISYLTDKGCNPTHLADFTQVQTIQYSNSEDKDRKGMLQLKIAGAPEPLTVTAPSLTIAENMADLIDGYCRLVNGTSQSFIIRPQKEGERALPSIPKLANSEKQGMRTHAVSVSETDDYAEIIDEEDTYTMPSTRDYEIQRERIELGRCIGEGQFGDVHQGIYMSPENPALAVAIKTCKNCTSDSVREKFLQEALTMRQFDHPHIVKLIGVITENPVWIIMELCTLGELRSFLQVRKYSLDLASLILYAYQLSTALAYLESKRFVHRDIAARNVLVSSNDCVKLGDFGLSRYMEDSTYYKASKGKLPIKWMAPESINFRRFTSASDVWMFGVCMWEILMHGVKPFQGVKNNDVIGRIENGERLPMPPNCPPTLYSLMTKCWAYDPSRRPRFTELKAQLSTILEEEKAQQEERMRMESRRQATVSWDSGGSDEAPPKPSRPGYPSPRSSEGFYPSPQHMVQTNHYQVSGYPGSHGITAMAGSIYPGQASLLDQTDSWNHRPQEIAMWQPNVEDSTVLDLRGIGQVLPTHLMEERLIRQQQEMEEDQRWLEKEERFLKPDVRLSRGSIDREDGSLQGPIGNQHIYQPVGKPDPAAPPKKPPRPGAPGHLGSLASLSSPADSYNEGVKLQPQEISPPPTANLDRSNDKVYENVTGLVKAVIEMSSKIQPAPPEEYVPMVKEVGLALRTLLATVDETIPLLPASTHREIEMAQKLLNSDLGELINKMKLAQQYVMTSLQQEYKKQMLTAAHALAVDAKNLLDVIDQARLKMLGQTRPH
Assay [4] has as its system Fibrinogen (Alexa647-labelled). Nature of the assay: fibrinogen binders on compound microarrays, profiling panel, artefact control for SMM control-protein annotation, biochemical, small-molecule microarray, 635/667 nm fluorescence (AID 1131).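 Further: z-score merges 667 nm fluorescence with per-spot signal-to-noise over triplicate slides.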 The note with it: fibrinogen-A647 binding fluorescence, higher = more signal.
Assay [5] concerns the target Follistatin (Homo sapiens) (UniProt P19883). Nature of the assay: follistatin binders on small-molecule microarrays, primary screen, biochemical, small-molecule microarray, 635/667 nm fluorescence (AID 1132). The note with it: FST binding, 635 nm fluorescence, higher = more signal.
Assay [6] concerns the target Fibroblast growth factor 2 (Homo sapiens) (UniProt P09038). As to the kind of experiment: FGF2 binders on small-molecule microarrays, primary screen, biochemical, small-molecule microarray, 635/667 nm fluorescence (AID 1133). The note with it: small-molecule microarray binding, FGF2, fluorescence 635/667; higher = more signal.
Assay [7] is described as follows: mitochondrial membrane potential change in A549 cells, profiling panel, cell-based, JC-1 fluorescence, basal, 24 h, 100 nL (AID 1138).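 Further: A549 lung adenocarcinoma cells under basal conditions with no added stimulus; test concentration not given here.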 The note with it: higher = more signal.
A further assay relates to Lefty1. As to the kind of experiment: Lefty1 binders on small-molecule microarrays, primary screen, biochemical, small-molecule microarray, 635/667 nm fluorescence (AID 1139). The note with it: small-molecule microarray binding, fluorescence 635/667; higher = more signal.
Assay [8] deals with wheat germ agglutinin (Triticum aestivum), Alexa647-labelled. As to the kind of experiment: wheat germ agglutinin binders on compound microarrays, profiling panel, artefact control for SMM control-protein annotation, biochemical, small-molecule microarray, 635/667 nm fluorescence (AID 1140).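 Further: score merges 667 nm feature emission with signal to noise over triplicate slides.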 The note with it: WGA-A647 binding, 635 nm fluorescence, higher = more signal.
The target in assay [9] is Luciferin 4-monooxygenase (Photinus pyralis) (UniProt P08659). Nature of the assay: firefly luciferase enzyme inhibitors, primary screen, biochemical, luminescence, purified enzyme, 2006 set (AID 1141).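 Further: cell-free assay with purified firefly luciferase at 100 ng per well in PBS; test concentration not given here.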 To be noted: SteadyGlo luminescence, 30 min, higher = more signal, called active from +8 up or from −8 down.
Sequence of Luciferin 4-monooxygenase (Photinus pyralis) (P08659 whole entry, looked up): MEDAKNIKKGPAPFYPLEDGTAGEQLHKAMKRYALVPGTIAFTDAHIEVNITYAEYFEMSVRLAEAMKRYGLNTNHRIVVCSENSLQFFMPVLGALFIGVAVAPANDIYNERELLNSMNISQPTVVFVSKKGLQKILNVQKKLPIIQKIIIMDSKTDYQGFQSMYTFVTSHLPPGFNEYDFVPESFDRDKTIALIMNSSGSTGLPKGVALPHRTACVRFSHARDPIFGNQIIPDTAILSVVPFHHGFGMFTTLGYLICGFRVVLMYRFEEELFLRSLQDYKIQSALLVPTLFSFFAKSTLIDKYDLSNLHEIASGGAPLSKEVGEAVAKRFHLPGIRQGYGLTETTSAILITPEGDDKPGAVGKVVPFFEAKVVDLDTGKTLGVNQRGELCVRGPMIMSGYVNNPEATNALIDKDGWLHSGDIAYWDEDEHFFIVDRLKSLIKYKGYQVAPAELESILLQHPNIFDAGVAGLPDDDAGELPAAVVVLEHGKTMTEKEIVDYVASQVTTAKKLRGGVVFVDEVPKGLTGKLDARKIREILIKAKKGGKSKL
Assay [10] has as its system Wnt5a (protein binding on small-molecule microarray). Nature of the assay: Wnt5a binders on small-molecule microarray, primary screen, biophysical, 635/667 nm fluorescence (AID 1142).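 Further: fluorescence read at 667 nm with signal to noise per printed feature.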 The note with it: 635 nm fluorescence, higher = more signal.
A short description of assay [11]: cell viability in Huh7 cells, primary screen, cytotoxicity control for HCV replication inhibitor project, CellTiter-Glo luminescence, basal, 48 h (AID 1143).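 Further: Huh7 hepatoma cells carrying a hepatitis C replication reporter with no stimulus; test concentration not given here.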 To be noted: Huh7 HCV replicon, higher = more signal, called active from +8 up or from −8 down. On the technique in general: In ATP-based viability assays light output follows the ATP content of the culture.
Assay [12] is described as follows: P. aeruginosa biofilm formation inhibitors, primary screen, PAO1 strain, BacTiter-Glo luminescence, LB-PBS (AID 1144). The note with it: 12 h, higher = more signal.
The nature of assay [13]: CREB reporter modulators without forskolin, primary screen, cell-based, PC12, CRE-LacZ reporter, unstimulated (AID 1145). The note with it: no forskolin, luminescence, 4.5 h, higher = more signal, called active from +8 up or from −8 down.
Assay [14] in a line: CREB reporter modulators under forskolin, primary screen, cell-based, PC12, CRE-LacZ reporter, forskolin-stimulated (AID 1146).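 Further: PC12 cells with 6xCRE LacZ reporter stimulated by forskolin 10 µM; beta-galactosidase reporter signal reflecting CREB driven transcription.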 To be noted: luminescence, 4.5 h, higher = more signal, called active from +8 up or from −8 down.
For assay [15], the target named is Streptavidin (Streptomyces avidinii) (UniProt P22629). As to the kind of experiment: streptavidin binders on small-molecule microarray, primary screen, artefact control for SMM compound annotation, biophysical, 635/667 nm fluorescence (AID 1147).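 Further: signal reflects streptavidin binding to arrayed compounds as a control protein.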 The note with it: streptavidin binding, higher = more signal.
Sequence of Streptavidin (Streptomyces avidinii) (P22629 whole entry, looked up): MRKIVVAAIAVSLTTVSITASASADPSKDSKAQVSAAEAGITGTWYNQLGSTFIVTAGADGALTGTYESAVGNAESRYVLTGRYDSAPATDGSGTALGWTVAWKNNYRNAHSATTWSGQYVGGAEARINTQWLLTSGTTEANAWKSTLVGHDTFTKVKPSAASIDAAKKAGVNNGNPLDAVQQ
Assay [16] in a line: small-molecule binders of probe aInhba, primary screen, biochemical, small-molecule microarray, 635/667 nm fluorescence (AID 1148).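 Further: score merges 667nm spot fluorescence with signal-to-noise for antibody binding to printed compounds.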 The note with it: higher = more signal.
For assay [17], the target named is Torsin-1A (Homo sapiens) (UniProt O14656). Nature of the assay: torsin A binders from cell lysate, primary screen, small-molecule microarray, wild-type, 635/667 nm (AID 1149). To be noted: COS7 hTOR1A-WT lysate, 635 nm fluorescence, higher = more signal.
Sequence of Torsin-1A (Homo sapiens) (O14656 whole entry, looked up): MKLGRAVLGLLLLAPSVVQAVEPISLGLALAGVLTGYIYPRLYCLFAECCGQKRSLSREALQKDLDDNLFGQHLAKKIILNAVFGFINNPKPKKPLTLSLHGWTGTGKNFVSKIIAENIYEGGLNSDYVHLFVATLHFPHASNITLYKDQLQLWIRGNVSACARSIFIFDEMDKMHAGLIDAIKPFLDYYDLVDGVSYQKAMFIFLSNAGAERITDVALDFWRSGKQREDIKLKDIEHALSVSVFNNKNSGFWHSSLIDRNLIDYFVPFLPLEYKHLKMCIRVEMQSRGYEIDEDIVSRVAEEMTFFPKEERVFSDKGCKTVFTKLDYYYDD
For assay [18] the target is unchanged. As to the kind of experiment: small-molecule binders of mutant TOR1A in lysate, primary screen, cell lysate, small-molecule microarray, COS7 lysate, 635/667 nm fluorescence (AID 1150).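 Further: score pools 667 nm emission and signal to noise measuring lysate protein binding.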 To be noted: COS7 hTOR1A mutant lysate, 635 nm fluorescence, higher = more signal.
The test system of assay [19] is Sonic hedgehog protein (Shh). As to the kind of experiment: small-molecule binders of Shh protein, primary screen, biochemical, small-molecule microarray, 635/667 nm fluorescence (AID 1151).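 Further: Shh protein binding to compounds spotted on small-molecule microarray slides; score combines spot fluorescence intensity with signal-to-noise across triplicate slides.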 The note with it: small-molecule microarray binding, 635 nm fluorescence; higher = more signal.

Molecules are shown by their SMILES. Active and inactive are the calls of the source. Unless noted, how the calls were made is not given here.

Sequence of Follistatin (Homo sapiens) (P19883 whole entry, looked up): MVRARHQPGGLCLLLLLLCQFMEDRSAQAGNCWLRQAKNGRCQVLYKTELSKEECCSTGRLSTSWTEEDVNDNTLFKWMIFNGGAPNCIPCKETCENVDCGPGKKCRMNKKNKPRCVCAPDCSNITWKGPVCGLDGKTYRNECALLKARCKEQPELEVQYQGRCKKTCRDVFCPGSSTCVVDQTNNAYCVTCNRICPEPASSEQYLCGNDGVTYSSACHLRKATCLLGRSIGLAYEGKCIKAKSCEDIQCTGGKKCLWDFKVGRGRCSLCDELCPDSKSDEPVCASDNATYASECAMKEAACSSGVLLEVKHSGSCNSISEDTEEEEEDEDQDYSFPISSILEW
Sequence of Fibroblast growth factor 2 (Homo sapiens) (P09038 whole entry, looked up): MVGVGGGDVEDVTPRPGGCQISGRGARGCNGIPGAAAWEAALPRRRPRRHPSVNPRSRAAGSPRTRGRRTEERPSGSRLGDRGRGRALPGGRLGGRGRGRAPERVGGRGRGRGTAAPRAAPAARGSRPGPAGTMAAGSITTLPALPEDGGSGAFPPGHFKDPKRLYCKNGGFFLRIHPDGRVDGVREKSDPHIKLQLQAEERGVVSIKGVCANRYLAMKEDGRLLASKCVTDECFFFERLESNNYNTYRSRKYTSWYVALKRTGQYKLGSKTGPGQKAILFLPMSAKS

Take `COCCOC(=O)N1C(=O)[C@@]2(c3cc(C#Cc4ccc(OC)cc4)ccc31)[C@H](c1ccc(OCCO)cc1)N1[C@H](c3ccccc3)[C@H](c3ccccc3)OC(=O)[C@H]1[C@@H]2C(N)=O`: the composite z-score in [1] is 2.14; in assay [2], 1.13; in [3] it was 1.03; in assay [4] it was 0.519; in [5], 1.41; in assay [6], 1.31. The composite z-score in the assay with Lefty1 stood at 1.39; in assay [8] it was 1; in assay [10], 0.41; in assay [15] it was 0.879; in assay [16], 0.187; in the assay with Torsin-1A (Homo sapiens) [17], 0.428. In addition, the composite z-score with Torsin-1A (Homo sapiens) [18] was determined as 0.835; in assay [19], 1.96. For the same molecule, the z-score in [7] was -1.28; in assay [9] it was -0.35 (inactive); in assay [11] it was -2.73 (inactive); in assay [12], 0.854 (inactive); in [13] it was -1.15 (inactive); in assay [14] it was -1.28 (inactive).

For the molecule `O=C1OCC=C[C@H]2OC34C=CCN(CCN5CCOCC5)C(=O)[C@H]3N(CCCCCO)C(=O)[C@@H]4[C@@H]12` (stereo not given in full), the composite z-score was 2.23 in assay [1]; -0.277 in assay [2]; 0.311 in [3]; -0.155 in [4]; -0.307 in assay [5]; -0.12 in [6]. Further, the composite z-score is -0.0262 with Lefty1; 0.28 in assay [8]; -0.304 in assay [10]; 0.257 in assay [15]; -0.128 in assay [16]; -0.419 in the assay with Torsin-1A (Homo sapiens) [17]. Moreover, the composite z-score with Torsin-1A (Homo sapiens) [18] worked out at 0.11; in [19] it was 0.175. The z-score in assay [7] is -0.829; in [9] it was -0.346 (inactive); in assay [11], 0.0976 (inactive); in assay [12], 0.0824 (inactive); in assay [13], 2.22 (inactive); in assay [14], -0.555 (inactive).

With `Cc1ccc(N2C(=O)c3ccccc3[C@](C)(C(=O)NC(C)C)[C@@H]2c2ccc(CO)cc2)nc1`, the composite z-score in assay [1] was -2.03; in [2] it was -1.29; in assay [3] it was -1.72; in [4], -2.28; in [5], -0.739; in [6], -0.276. In addition, the composite z-score in the assay with Lefty1 was -2.28; in [8], 0.654; in assay [10], -0.281; in assay [15], -1.78; in assay [16], -0.289; in the assay with Torsin-1A (Homo sapiens) [17] it was -3.17. For the same molecule, the results for the composite z-score (in the assay with Torsin-1A (Homo sapiens) [18]; in assay [19]) were 0.758 and -0.974, respectively. In addition, the z-score in assay [7] was 0.0388; in assay [9], -1.01 (inactive); in assay [11], 0.328 (inactive); in [12], 0.306 (inactive); in [13], 0.155 (inactive); in [14], 0.521 (inactive).

These data come from PubChem BioAssay.
